Screening data deposited in PubChem by Sanford-Burnham Center for Chemical Genomics.
MPTP inh: inhibitors of mitochondrial permeability transition pore. AID 602449. inhibition, % at 10 µM. hit rate 1.4% among 360,000. isolated mouse mitochondria, Ca2+ swelling absorbance, 30 min;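 active means inhibition of 50% or more, scaled per plate between neutral and stimulator controls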
aDG glyco act: alpha-DG glycosylation activation | Pro5-aDG cells, alpha-DG glycosylation AlphaScreen (IIH6); 0% Pro5, 100% B10-LARGE cell signal | activation, % at 10 µM | hit rate 0.22% among 360,000 | AID 624168;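 active means activation of at least 8% versus controls, or a plate z-score of at least 8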;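 further: Pro5 are CHO cells carrying HIG-tagged alpha-DG that lacks glycosylation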
H9c2 TAG inh: reduces triacylglycerol accumulation in H9c2 cells | inhibition, % at 12.5 µM | hit rate 0.66% among 230,000 | Nile Red lipid (TAG) fluorescence; cells loaded with 200 µM oleic acid | AID 651582;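 active means pattern-corrected inhibition of lipid staining of at least 50% with the nuclear-stain viability signal not falling by more than 50%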
NadD inh: inhibitors of Staphylococcus aureus NadD | hit rate 0.78% among 360,000 | inhibition, % at 20 µM | AID 602399 | purified NadD enzyme, colorimetric absorbance read-out; in the data active means inhibition above about 26%
Rh123 counter: membrane potential counter-screen of mitochondrial pore inhibitors | shares compounds with MPTP inh | isolated mitochondria, Rhodamine 123 fluorescence | AID 624504 | hit rate 78% among 5,000 | inhibition, % at 10 µM; in the data active means inhibition above about 22%
MPTP swell DR: MPTP inhibition, dose response swelling confirmation. AID 651561. IC50, µM. hit rate 58% among 780. shares compounds with MPTP inh. isolated mitochondria swelling, absorbance; in the data active means IC50 below about 20 µM
MPTP counter DR: MPTP inhibitor counter-screen activity, dose response; shares compounds with MPTP inh; IC50, µM; isolated mitochondria counterscreen, fluorescence read-out; hit rate 49% among 780; AID 651564; in the data active means IC50 below about 80 µM
Each line names hits and unclear results; the compound was inactive in the other large screens (follow-up assays come after a bar, where shown); ! = not confirmed by another sample. Only some compounds are listed: those with a hit (about 2.7% of all), similar ones and a draw of the others.

Cc1ccc(S[C@@H](CCN2CC[C@H](C(C)(C)C)CCC2=O)c2ccccc2)cc1	none
Cc1ccc2[nH]c3c(N4CCc5ccccc5C4)ncnc3c2c1	MPTP inh 105.6, aDG glyco act 6.7 | Rh123 counter 92.6
CC(C)n1c(=O)n(CC(=O)NCC2CCCO2)c(=O)c2c3c(sc21)COC(C)(C)C3 (configuration not stated)	none (no result: H9c2 TAG inh)
CCN(CC)S(=O)(=O)c1cccc(NC(=O)CSc2nc3ccccc3[nH]2)c1	MPTP inh 65.2 (no result: H9c2 TAG inh) | Rh123 counter 33.3
COc1ccc(C/C(N)=N/n2cnnc2)cc1	none (no result: H9c2 TAG inh)
N#CC1=C(SCC(=O)NC2CC2)NC(=O)C(C#N)C12CCCCC2 (configuration not stated)	none (no result: H9c2 TAG inh)
O=C(Nc1ccccc1)c1ccc(Cn2cc(C(F)(F)F)ccc2=O)cc1	none
O=C(Nc1nc(-c2cc3ccccc3o2)cs1)c1ccc(S(=O)(=O)N2CCCC2)cc1	MPTP inh 62.8 (no result: H9c2 TAG inh) | Rh123 counter 81.6
CCC1CCCCN1C(=O)COC(=O)c1ccc(Br)o1 (configuration not stated)	none
N#C/C(=C\c1ccc(O)c([N+](=O)[O-])c1)c1nc2ccccc2s1	MPTP inh 91.2 (no result: H9c2 TAG inh) | Rh123 counter 63.8
CCOc1ccc(CN(C)CC(O)COC(c2ccc(OC)cc2)c2ccc(OC)cc2)cc1 (configuration not stated)	MPTP inh 66.9 (no result: H9c2 TAG inh) | Rh123 counter inactive | MPTP swell DR 14.8 | MPTP counter DR 48.3
Cc1noc(C)c1-c1ccc(C(=O)NCc2cccs2)c2occc12	none
COc1ccc(C[C@H]2CN3C(=NC[C@@H]3C(C)C)N2CCNC(=O)c2ccc(C)c(Br)c2)cc1	MPTP inh 69 (no result: H9c2 TAG inh) | Rh123 counter inactive
Cc1csc2ncnc(N3CCN(C(=S)Nc4ccc(C(F)(F)F)cc4)CC3)c12	MPTP inh 91 | Rh123 counter 94
CC1(C(=O)NS(=O)(=O)c2ccc(C#N)cc2)CCN1C(=O)Cc1ccc(Cl)cc1Cl (configuration not stated)	none
Cc1nc2ccc(C(=O)N/N=C/c3cc([N+](=O)[O-])ccc3O)cc2[nH]1	none
CCCS(=O)(=O)NC(=O)C1(C)CCCN(C(=O)c2c(F)ccc(C)c2F)C1 (configuration not stated)	none
O=C(Nc1cccc(OC(F)(F)F)c1)c1cccc2c(-c3cccnc3)coc12	none
CN(C)CCN1CCN(C2CN(Cc3cn(Cc4ccccc4)nn3)S(=O)(=O)C2)CC1 (configuration not stated)	none (no result: H9c2 TAG inh)
COC(=O)c1ccc(COc2ccccc2/C=C(\C#N)C(=O)Nc2c(C)cc(C)cc2C)cc1	none (no result: H9c2 TAG inh)
COc1cc(Nc2ccccn2)cc(C(=O)Nc2cccc(C(F)(F)F)c2)c1	none
O=C(CSCc1ccccc1)NNC(=S)Nc1cccc(Cl)c1Cl	MPTP inh 92 | Rh123 counter 103
CCn1c(O)c(/C=C/C=C/C=Nc2ccccc2)sc1=S	none
O=C(Nc1ccc(Cl)c([N+](=O)[O-])c1)C(Sc1ccccc1)c1ccccc1 (configuration not stated)	MPTP inh 105 (no result: H9c2 TAG inh) | Rh123 counter 80
Cc1cccc(N=C2NC(=O)/C(=C/c3cccn3C)S2)c1	none
Cc1cccc(-n2ncc3c2CCCC3NC(=O)c2cccs2)c1C (configuration not stated)	none
CSc1cccc(CN2CCC(CO)(Cc3cccc(C(F)(F)F)c3)CC2)c1	MPTP inh 72.2 | Rh123 counter inactive | MPTP swell DR 5.25 | MPTP counter DR 40.5
CC(=O)c1ccc(OCc2ccc(Oc3c(Cl)cccc3[N+](=O)[O-])cc2)cc1	MPTP inh 55.7 | Rh123 counter 35.7
CCC(C)Sc1ccc(-c2nc3cc(C)ccn3c2NC2CCCCC2)cc1 (configuration not stated)	MPTP inh 56! | Rh123 counter 101
C(=C\c1ccccc1)/CN1CCN(c2ncnc3c2oc2ccccc23)CC1	MPTP inh 95 (no result: H9c2 TAG inh) | Rh123 counter 94
O=S(=O)(Nc1ccccc1Cl)c1ccc(NS(=O)(=O)c2cccs2)cc1	none (no result: H9c2 TAG inh)
Fc1ccc(C2c3cccn3CCN2C(=S)Nc2cccc(Br)c2)cc1 (configuration not stated)	MPTP inh 90 | Rh123 counter 66
CS(=O)(=O)c1ccccc1C(=O)Nc1ccccc1Cc1ccccc1	none (no result: H9c2 TAG inh)
Cc1ccc(NC(=O)C(C)c2ccc(-c3ccccc3)c(F)c2)cc1 (configuration not stated)	MPTP inh 89 (no result: H9c2 TAG inh) | Rh123 counter 110
O=C(OCc1ccc(Cl)c(Cl)c1)c1ccc[nH]1	none (no result: H9c2 TAG inh)
c1ccc(C2Nc3ccccc3-c3nc4ccccc4n32)cc1 (configuration not stated)	none
O=C(NC(NNc1ccc([N+](=O)[O-])cc1)(C(F)(F)F)C(F)(F)F)c1ccc(Cl)cc1	MPTP inh 98 | Rh123 counter 78
CCOc1ccc(NC(=S)NCc2ccco2)cc1	none
CC(OC(=O)CCCN=C1NS(=O)(=O)c2ccccc21)C(=O)Nc1ccccc1F (configuration not stated)	none
Clc1ccc(CNCCC2=CCCCC2)cc1	MPTP inh 70 (no result: H9c2 TAG inh) | Rh123 counter inactive | MPTP swell DR 13 | MPTP counter DR inactive
CCN(CC)C(=O)c1oc2ccc(S(=O)(=O)N3CC(C)CC(C)C3)cc2c1C (configuration not stated)	MPTP inh 51.1 (no result: H9c2 TAG inh) | Rh123 counter 75.4
S=C(NCCSCc1ccc(Cl)cc1)Nc1ccccc1	MPTP inh 68.1 (no result: H9c2 TAG inh) | Rh123 counter 97.0
CSCC[C@H](NC(=O)Cc1c(C)c2cc3c(C)c(C)oc3cc2oc1=O)C(=O)N[C@@H](C(=O)O)c1ccccc1	none (no result: H9c2 TAG inh)
NS(=O)(=O)c1ccc(-c2ccc(/C=N/NC(=O)c3ccc([N+](=O)[O-])cc3)o2)cc1	none
O=C(CCS(=O)(=O)Cc1ccc(Cl)cc1)NCCCN1CCN(c2ccccc2F)CC1	MPTP inh 57 (no result: H9c2 TAG inh) | Rh123 counter inactive | MPTP swell DR inactive | MPTP counter DR inactive
CCc1nc2ccc(C(=O)N(C)Cc3ccco3)cn2c1N(C)Cc1ccc(OC)cc1	none
CN1CCCC(CC2c3ccccc3Sc3ccccc32)C1 (configuration not stated)	MPTP inh 99.9 | Rh123 counter inactive | MPTP swell DR 9.44 | MPTP counter DR inactive
O=C(NCCCl)Nc1cc([N+](=O)[O-])ccc1Cl	none
Nc1nc(N2CCN(C/C=C/c3ccccc3)CC2)nc2ccccc12	MPTP inh 63 | Rh123 counter inactive | MPTP swell DR inactive | MPTP counter DR 59
COc1cc(NC(=O)Cn2nc(C(F)(F)F)c(Br)c2C)cc([N+](=O)[O-])c1	MPTP inh 85.4 (no result: H9c2 TAG inh) | Rh123 counter 82.4
C=CC[n+]1c(-c2ccc(OCC)cc2)csc1NNC(=O)Nc1ccccc1	MPTP inh 65.8 (no result: H9c2 TAG inh) | Rh123 counter 78.7
Cc1nnc(NC(=O)CSc2n[nH]c(-c3ccccc3C)n2)s1	MPTP inh 96 (no result: H9c2 TAG inh) | Rh123 counter inactive | MPTP swell DR inactive | MPTP counter DR inactive
COc1cc2ccccc2cc1C(=O)N(CCN(C)C)c1nc2c(OC)ccc(OC)c2s1	MPTP inh 67.4 (no result: H9c2 TAG inh) | Rh123 counter inactive | MPTP swell DR inactive | MPTP counter DR 52.1
CC(=O)N=c1c(C#N)cc2c(=O)n3ccccc3nc2n1CCCOC(C)C	none
